Records with an inconclusive call do not appear. Calls of active or inactive are those of the source. The call rests on the fitted dose curve; in most records, active means well fitted curve in the direction sought with a large enough effect; inconclusive means small, poorly fitted or top-dose-only effect, or another doubt; inactive means no such curve, though single readings can be large; an effect the other way counts as inactive or inconclusive.
Tests used:
[1] = Cell Viability - H-4-II-E (AID 543);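 further: cells exposed to compound for 40 hours; on the % scale 0 is the no-effect control and ±100 the full control effect; nearly all actives have a fitted effect of over 35% in size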
Method in brief: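 Luminescent ATP signal (CellTiter-Glo) served as the viability read-out, with cytotoxicity seen as a concentration-dependent ATP drop. Cells were treated for 40 hours in complete medium. AC50 values derive from Hill-equation modelling.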

[2] = Cell Viability - SH-SY5Y (AID 544); settings: SH-SY5Y neuroblastoma cell viability; viability change, negative = cytotoxic: at 92.2 µM (top of the series);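 further: cells exposed to compound for 40 hours; nearly all actives have a fitted effect of over 55% in size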
Method in brief: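 Luminescent ATP read-out (CellTiter-Glo) measures loss of viable SH-SY5Y neuroblastoma cells after 40 hr compound exposure at 37 °C. AC50 values derive from standard Hill modelling of qHTS concentration-response data.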

[3] = Cell Viability - Mesenchymal (AID 546);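 further: cells exposed to compound for 40 hours before reading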
Method in brief: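 Human kidney mesenchymal cells from normal renal glomeruli, 1000 cells/well, rested 5 hr at 37 °C, then treated 40 hr at 37 °C in complete medium. Cellular ATP read by CellTiter-Glo luminescence; AC50 from Hill-equation fits.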

[4] = Cellular Toxicity (caspase-3) HepG2 (AID 654);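 further: cells exposed to compound for 16 hours before reading; 0% = DMSO alone and 100% = caspase signal from 100 µM tamoxifen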
Method in brief: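 Cells plated 5 hr at 37 °C, compound added, incubated 16 hr at 37 °C. Caspase-Glo 3/7 reagent followed, 20 min at room temperature, then luminescence read. Activation scored as signal increase; AC50 from Hill fit.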

[5] = Cellular Toxicity (caspase-3) Jurkat (AID 655); settings: Jurkat caspase-3 activation, luminescence; caspase-3 activation: at 92.2 µM (top of the series), DMSO = 0%, tamoxifen = 100%;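 further: cells exposed to compound for 16 h at 37 °C before reading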
Method in brief: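 Luminescent caspase-3/7 readout (aminoluciferin substrate cleavage) in human T-cell leukemia Jurkat cells after 16 hr compound exposure. Concentration-response normalized to DMSO and 100 uM tamoxifen; AC50 by standard Hill equation.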

[6] = Cellular Toxicity (caspase-3) HUV-EC-C (AID 656)
Method in brief: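 Luminescent caspase-3/7 activation (aminoluciferin substrate cleavage) in HUV-EC-C cells after 16 hr compound exposure, 37°C. Signal normalized to DMSO basal and 100 uM tamoxifen as 100%; AC50 from concentration-response fitted with the Hill equation.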

[7] = Cellular Toxicity (caspase-3) BJ (AID 658);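 further: cells exposed to compound for 16 hours; 0% = DMSO basal and 100% = 10 µM staurosporine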
Method in brief: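 BJ human foreskin fibroblasts, 1000 cells/well, treated 16 hours at 37 °C in complete medium; caspase 3/7 activity by Caspase-Glo luminescence after 1 hr at room temperature. Normalized to DMSO and 10 uM staurosporine; AC50 from Hill fits.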

[8] = Cellular Toxicity (caspase-3) MRC-5 (AID 659);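 further: cells exposed to compound for 16 h at 37 °C; 0% = DMSO basal and 100% = 10 µM staurosporine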
Method in brief: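 MRC-5 human normal lung fibroblasts, 1500 cells/well, treated 16 h at 37 °C in complete medium. Caspase 3/7 measured by Caspase-Glo luminescence after 1 h at room temperature. Normalized to DMSO and 10 uM staurosporine; AC50 from Hill fit.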

[9] = Cell Viability - Renal Proximal Tubule (AID 545);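 further: cells exposed to compound for 40 hours; nearly all actives have a fitted effect of over 40% in size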
Method in brief: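 Rat kidney proximal tubule cells, freshly isolated; 1000 cells/well, 5 hr settle, compound 40 hr 37 °C. CellTiter-Glo 20 min RT, luminescence read. AC50 by standard Hill fit.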

[10] = Cellular Toxicity (caspase-3) SHSY5Y (AID 657);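 further: cells exposed to compound for 16 hours at 37 °C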
Method in brief: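 Luminescent caspase-3/7 readout (aminoluciferin release) in SH-SY5Y cells after 16 h compound exposure in complete medium. Activity scaled between DMSO basal and 10 uM staurosporine as 100%; concentration-response fitted to Hill equation for AC50.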

Cc1cscn1
inactive: Potency [1] | Potency [2] | Potency [3] | Potency [4] | caspase-3 activation [5] 2.2% | outcome [6] | outcome [7] | outcome [8]

CCNc1cc(O)ccc1C
inactive: Potency [1] | Potency [9] | Potency [3] | Potency [4] | caspase-3 activation [5] 0.87% | outcome [6] | outcome [10] | outcome [7] | outcome [8]

CC1(N)CCC(C(C)(C)N)CC1 (stereo not given)
inactive: Potency [1] | Potency [9] | Potency [3] | Potency [4] | caspase-3 activation [5] 1.23% | outcome [6] | outcome [10] | outcome [7] | outcome [8]

Nc1nc(-c2ccccc2)cs1
inactive: Potency [1] | Potency [9] | Potency [4] | caspase-3 activation [5] -3.96% | outcome [6] | outcome [10] | outcome [7] | outcome [8]

CC(C)(c1cc(Br)c(OCC(Br)CBr)c(Br)c1)c1cc(Br)c(OCC(Br)CBr)c(Br)c1 (stereo not given)
active: caspase-3 activation [5] 99.2%
inactive: Potency [2] | Potency [9] | Potency [3] | Potency [4] | outcome [6] | outcome [10] | outcome [7] | outcome [8]

CCOC(=O)C(C)C(C)=O (stereo not given)
inactive: Potency [1] | Potency [2] | Potency [3] | Potency [4] | caspase-3 activation [5] 3.08% | outcome [6] | outcome [10] | outcome [7] | outcome [8]

Cc1cccc(Br)c1
inactive: Potency [1] | Potency [2] | Potency [3] | Potency [4] | caspase-3 activation [5] -1.22% | outcome [6] | outcome [10] | outcome [7] | outcome [8]

FC(F)(F)c1cccc(Cl)c1
inactive: Potency [2] | Potency [9] | Potency [3] | Potency [4] | caspase-3 activation [5] -0.146% | outcome [6] | outcome [10] | outcome [7] | outcome [8]

Cc1ccc(Br)cc1
inactive: Potency [1] | Potency [2] | Potency [3] | Potency [4] | caspase-3 activation [5] 0.635% | outcome [6] | outcome [7] | outcome [8]

CC(C)C=O
inactive: Potency [1] | Potency [2] | Potency [3] | Potency [4] | caspase-3 activation [5] 0.00972% | outcome [6] | outcome [10] | outcome [7] | outcome [8]

Cc1c(N)cccc1[N+](=O)[O-]
inactive: Potency [1] | Potency [2] | Potency [3] | Potency [4] | caspase-3 activation [5] 2.77% | outcome [6] | outcome [10] | outcome [7] | outcome [8]

O=[N+]([O-])c1ccc(NCCO)c(OCCO)c1
inactive: Potency [1] | Potency [2] | Potency [4] | outcome [6] | outcome [7] | outcome [8]

CCCCCCC(=O)O
inactive: Potency [1] | Potency [2] | Potency [3] | Potency [4] | outcome [6] | outcome [10] | outcome [7] | outcome [8]

Cc1c(N)cccc1N
inactive: Potency [1] | Potency [2] | Potency [3] | Potency [4] | caspase-3 activation [5] -0.535% | outcome [6] | outcome [10] | outcome [7] | outcome [8]

CC(=O)c1nccs1
inactive: Potency [2] | Potency [9] | Potency [3] | Potency [4] | caspase-3 activation [5] 0.174% | outcome [6] | outcome [10] | outcome [7] | outcome [8]

Cc1cccc2ccccc12
inactive: Potency [1] | Potency [2] | Potency [3] | Potency [4] | outcome [6] | outcome [10] | outcome [7] | outcome [8]

N#Cc1ccccc1
inactive: Potency [1] | Potency [2] | Potency [3] | caspase-3 activation [5] -1.39% | outcome [6] | outcome [10] | outcome [7] | outcome [8]

C/C(C=O)=C/c1ccccc1
inactive: Potency [1] | Potency [2] | Potency [3] | Potency [4] | caspase-3 activation [5] -0.305% | outcome [6] | outcome [7] | outcome [8]

c1ccc2n[nH]nc2c1
inactive: Potency [1] | Potency [2] | Potency [3] | Potency [4] | caspase-3 activation [5] 1.47% | outcome [6] | outcome [10] | outcome [7] | outcome [8]

Nc1nc2ccccc2[nH]1
inactive: Potency [1] | Potency [2] | Potency [3] | Potency [4] | caspase-3 activation [5] 10.5% | outcome [6] | outcome [10] | outcome [7] | outcome [8]

Cc1ccc(Cl)cc1N
inactive: Potency [1] | Potency [4] | caspase-3 activation [5] 4% | outcome [6] | outcome [10] | outcome [7] | outcome [8]

BrC(Br)C(Br)Br
inactive: Potency [1] | Potency [2] | Potency [3] | Potency [4] | caspase-3 activation [5] 0.993% | outcome [6] | outcome [7] | outcome [8]

Nc1c(Cl)cc(Cl)cc1Cl
inactive: Potency [1] | Potency [2] | Potency [3] | Potency [4] | caspase-3 activation [5] 1.83% | outcome [6] | outcome [10] | outcome [7] | outcome [8]

CN(C)c1cccc(O)c1
inactive: Potency [1] | Potency [2] | Potency [3] | Potency [4] | outcome [6] | outcome [10] | outcome [7] | outcome [8]

C=Cc1ccccn1
inactive: Potency [1] | Potency [2] | Potency [3] | Potency [4] | caspase-3 activation [5] 0.756% | outcome [6] | outcome [10] | outcome [7] | outcome [8]

O=C1OC(=O)c2c(Br)c(Br)c(Br)c(Br)c21
inactive: Potency [2] | Potency [9] | Potency [3] | Potency [4] | caspase-3 activation [5] -0.0657% | outcome [6] | outcome [10] | outcome [7] | outcome [8]

Clc1ccccn1
inactive: Potency [2] | Potency [9] | Potency [3] | Potency [4] | caspase-3 activation [5] -1.1% | outcome [6] | outcome [7] | outcome [8]

O=[N+]([O-])c1cccc(Cl)c1
inactive: Potency [2] | Potency [9] | Potency [3] | Potency [4] | caspase-3 activation [5] -3.2% | outcome [6] | outcome [10] | outcome [7] | outcome [8]

CCCCOCCOCCOCCCC
inactive: Potency [2] | Potency [9] | Potency [3] | Potency [4] | caspase-3 activation [5] 0.193% | outcome [6] | outcome [10] | outcome [7] | outcome [8]

CCC(O)C(C)(C)C (stereo not given)
inactive: Potency [2] | Potency [9] | Potency [3] | Potency [4] | caspase-3 activation [5] 2.09% | outcome [6] | outcome [10] | outcome [7] | outcome [8]

Source: PubChem BioAssay (NCATS)
